PubChem BioAssay (NCATS)
Several values for one entry are separate records, joined by “and”; a condition that tells them apart may be missing. Equal values may be shown once. Results filed as inconclusive are left out. Entries that show only a call come without a potency. A number with no mark means an inactive call. Activity calls are given as the source filed them. The call rests on the fitted dose curve; in most records, active means well fitted curve in the direction sought with a large enough effect; inconclusive means small, poorly fitted or top-dose-only effect, or another doubt; inactive means no such curve, though single readings can be large; an effect the other way counts as inactive or inconclusive.

Experiments:
[1] = qHTS Assay for Identifying Gametocytocidal Compounds (AID 743244); further: potency means the concentration at half of the fitted maximal effect;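 on max response: actives lower the fluorescent signal which means gametocytes are killed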; details: P. falciparum 3D7 stage III-V gametocytes, alamarBlue, 72 h; max response: hits give low values
Outline: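 Viability read-out was resazurin reduction (alamarBlue, 24 h) measured at Ex 525/Em 598 nm. Beforehand, late-stage (III-V) 3D7 P. falciparum gametocytes at 20,000 cells/well were incubated with compound 72 h at 37C under 5% CO2.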

[2] = qHTS assay to identify small molecule inhibitors of chordoma cells - UCH-1 (AID 1259355); further: nearly all actives have a fitted effect of over 55% in size
Outline: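 800 cells/well, overnight attach; compounds pinned at 15 concs, then auranofin/camptothecin/doxorubicin/rubitecan/topotecan combo added; 48hr 37 C, 5% CO2; CellTiter-Glo, 30min RT, luminescence.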

[3] = qHTS assay to identify small molecule inhibitors of chordoma cells - UCH-2 (AID 1259356); further: series mostly up to about 46 µM

Row | Compound | max response [1] | Potency [2] | Potency [3] | Potency [1]
1 | CNCC(=O)N[C@@H](CCCN=C(N)N)C(=O)N[C@H](C(=O)N[C@@H](Cc1ccc(O)cc1)C(=O)N[C@H](C(=O)N[C@@H](Cc1cnc[nH]1)C(=O)N1CCC[C@H]1C(=O)N[C@@H](C)C(=O)O)C(C)C)C(C)C | 5.17% | inactive | inactive | –
2 | C/C(=C\C(=O)OCCCCCCCCC(=O)O)C[C@@H]1OC[C@H](C[C@@H]2O[C@H]2[C@@H](C)[C@H](C)O)[C@@H](O)[C@H]1O | -6.76% | inactive | inactive | –
3 | CC(C)=CCC/C(C)=C/CC/C(C)=C/CC/C(C)=C/CC1=C(C)C(=O)c2ccccc2C1=O | – | inactive | inactive | 7.94 µM (active)
4 | C=CC1=C(C(=O)O)N2C(=O)[C@@H](NC(=O)/C(=N\O)c3csc(N)n3)[C@H]2SC1 (stereo in doubt) | 1.2% and 8.54% | inactive | inactive | –
5 | CCCCCCOC(=O)c1cccnc1 | 30.2% | inactive | inactive | –
6 | CC(C)(C)NCC(O)c1ccc(O)c(CO)n1 (centres undefined) | 6.55% | inactive | inactive | –
7 | CC1=C(/C=C/C(C)=C/C=C/C(C)=C/C(=O)Oc2c(C)c(C)c3c(c2C)CC[C@@](C)(CCC[C@H](C)CCC[C@H](C)CCCC(C)C)O3)C(C)(C)CCC1 | 0.0927% | inactive | inactive | –
8 | CS(=O)(=O)c1ccc([C@@H](O)[C@@H](COC(=O)CN)NC(=O)C(Cl)Cl)cc1 | 0.65% | inactive | inactive | –
9 | O=C(O)/C=C/c1ccccc1 | 0.36% | inactive | inactive | –
10 | C=CCCCCCCCCC(=O)OC | 16.7% | inactive | inactive | –
11 | CO/N=C(\C(=O)N[C@@H]1C(=O)N2C(C(=O)O)=CCS[C@H]12)c1csc(N)n1 | 5.71% | inactive | inactive | –
12 | C(=C\c1ccncc1)/c1ccccc1 | 1.05% and -0.436% | inactive | inactive | –
13 | C[N+]1(C)[C@@H]2CC(OC(=O)C(O)(c3cccs3)c3cccs3)C[C@H]1[C@@H]1O[C@@H]12 (some centres undefined) | 8.38% | inactive | inactive | –
14 | C=O | 20.4% | inactive | inactive | –
15 | C[C@]12CC[C@@H]3c4ccc(O)cc4CC[C@H]3[C@@H]1CC[C@@H]2OP(=O)(O)O | -0.293% | inactive | inactive | –
16 | CCC(=O)OC(OP(=O)(CCCCc1ccccc1)CC(=O)N1C[C@H](C2CCCCC2)C[C@H]1C(=O)O)C(C)C (some centres undefined) | 15.3% | inactive | inactive | –
17 | CC(C)(C)C(=O)OCC(=O)[C@H]1CC[C@H]2[C@@H]3CCC4=CC(=O)CC[C@]4(C)[C@H]3CC[C@]12C | 6.08% | inactive | inactive | –
18 | CC(=O)Oc1cccc2c1C(=O)c1c(OC(C)=O)cc(C(=O)O)cc1C2=O | -7.57% | inactive | inactive | –
19 | [O]=[Bi][O][Bi]=[O] | 11.3% | inactive | inactive | –
20 | O=C(OCc1ccccc1)c1cccnc1 | -1.85% | inactive | inactive | –

Row | Compound | max response [1] | Potency [2] | Potency [3] | Potency [1]
21 | Nc1nc(NC2CC2)c2ncn([C@@H]3C=C[C@@H](CO)C3)c2n1 | 15.8% | inactive | inactive | –
22 | Oc1cc(O)cc(O)c1 | 16.3% | inactive | inactive | –
23 | CO/N=C(\C(=O)N[C@@H]1C(=O)N2C(C(=O)[O-])=C(C[n+]3ccc(N)n3CCO)CS[C@H]12)c1csc(N)n1 | -6.21% | inactive | inactive | –
24 | CCOC(=O)c1cc(-c2ccccc2)nc2ccc(C)cc12 | -3.36% | inactive | inactive | –
25 | CC1C(=O)CC2C3(C)CCC2(C(C)C(=O)O)C(=O)C13 (centres undefined) | -7.97% | inactive | inactive | –
26 | O=C(O)COc1ccc(CCNS(=O)(=O)c2ccccc2)s1 | -5.07% | inactive | inactive | –
27 | Cn1cc(NC(=O)c2cc(NC(=O)c3cc(NC=O)cn3C)cn2C)cc1C(=O)NCCC(=N)N | 6.22% | inactive | inactive | –
28 | CN1CCC(OC(=O)C(Oc2ccc(Cl)cc2)Oc2ccc(Cl)cc2)CC1 | 32.5% | inactive | inactive | –
29 | O=C1c2ccccc2C(=O)C1c1ccc(Cl)cc1 | 13.7% | inactive | inactive | –
30 | CCCCC/C=C\C/C=C\C/C=C\CCCCC(=O)O | 14.9% | inactive | inactive | –
31 | CCC[C@@H]1C[C@@H](C(=O)N[C@@H]([C@H]2O[C@H](SC)[C@H](O)[C@@H](O)[C@H]2O)[C@H](C)Cl)N(C)C1 | -8.48% | inactive | inactive | –
32 | O=C(O)CCC(=O)c1ccc(-c2ccccc2)cc1 | 1.84% | inactive | inactive | –
33 | CCC(Cc1c(I)cc(I)c(O)c1I)C(=O)O (centres undefined) | 11.2% | inactive | inactive | –
34 | CN1CCc2c(c3ccccc3n2Cc2ccccc2)C1 | 9.99% | inactive | inactive | –
35 | O=P(O)(O)OP(=O)(O)O | 2.77% | inactive | inactive | –
36 | NC(=O)[C@@H]1CCCN1C(=O)[C@H](Cc1cnc[nH]1)NC(=O)[C@@H]1CCC(=O)N1 | 7.17% | inactive | inactive | –
37 | O=C(O[C@H]1CN2CCC1CC2)N1CCc2ccccc2[C@@H]1c1ccccc1 | 5.85% | inactive | inactive | –
38 | O=C1[O][Bi][O]c2ccccc21 | 14.5% | inactive | inactive | –
39 | CCc1cn([C@H]2C[C@H](O)[C@@H](CO)O2)c(=O)[nH]c1=O | 16.3% | inactive | inactive | –
40 | CC(C)CN(C[C@@H](O)[C@H](Cc1ccccc1)NC(=O)O[C@@H]1CCOC1)S(=O)(=O)c1ccc(N)cc1 | 12.1% | inactive | inactive | –

Row | Compound | max response [1] | Potency [2] | Potency [3] | Potency [1]
41 | NC(=O)[C@@H]1C[C@]2(NC(=O)NC2=O)c2cc(F)ccc2O1 | -13.1% | inactive | inactive | –
42 | CO/N=C(\C(=O)N[C@@H]1C(=O)N2C(C(=O)O)=C(CSc3nnnn3C)CS[C@H]12)c1csc(N)n1 | 2.87% | inactive | inactive | –
43 | COc1cc2c(cc1OC)[C@@H](Cc1cc(OC)c(OC)c(OC)c1)[N+](C)(CCCOC(=O)CC/C=C/CCC(=O)OCCC[N+]1(C)CCc3cc(OC)c(OC)cc3[C@H]1Cc1cc(OC)c(OC)c(OC)c1)CC2 (some centres undefined) | 7.25% and 6.59% | inactive | inactive | –
44 | C[C@@H]1NC(=O)[C@@H](N)CNC(=O)[C@H](C2CCNC(N)=N2)NC(=O)/C(=C/NC(N)=O)NC(=O)[C@H](CNC(=O)C[C@@H](N)CCCN)NC1=O (some centres undefined) | 0.778% and -5.05% | inactive | inactive | –
45 | O=C1C2CC3CC1CC(O)(C3)C2 | 6.58% | inactive | inactive | –
46 | CCCCCc1ccc(C)cc1O | 3.19% | inactive | inactive | –
47 | COc1ccc2cc([C@H](C)CO)ccc2c1 | 13.6% | inactive | inactive | –
48 | C=CC[N@@+]12CC[C@@]34c5ccccc5N5/C=C6/[C@H]7C[C@H]8[C@@]9(CC[N@@+]8(CC=C)C/C7=C/CO)c7ccccc7N(/C=C(/[C@@H](C[C@@H]31)/C(=C\CO)C2)[C@H]54)[C@@H]69 | 4.55% | inactive | inactive | –
49 | Cc1cccc(C)c1NC(=O)NC1=CCCN1C | -1.59% | inactive | inactive | –
50 | CN[C@@H]1[C@@H](O[C@H]2O[C@H](CO)[C@@H](N)[C@H](O)[C@H]2O)O[C@H]2C[C@@H](N)[C@@H](O[C@H]3[C@H](O)[C@@H](O)[C@H](N)C[C@@H]3N)O[C@@H]2[C@@H]1O | 4.88% | inactive | inactive | –
51 | COc1c(O[C@@H]2O[C@H](CO)[C@@H](O)[C@H](O)[C@H]2O)cc2c(c1OC)-c1ccc(SC)c(=O)cc1[C@@H](NC(C)=O)CC2 | 22% | inactive | inactive | –
52 | CNC(=O)C[C@@H](N)C(=O)N[C@@H](C(=O)N[C@@H]1C(=O)N2[C@@H]1SC(C)(C)[C@@H]2C(=O)O)c1ccc(O)cc1 | -4.28% | inactive | inactive | –
53 | O=C1c2ccccc2C(=O)C1c1ccc(F)cc1 | 5.59% | inactive | inactive | –
54 | O=C(O)CC/C=C\CC[C@@H]1[C@@H](N2CCCCC2)[C@@H](O)C[C@@H]1OCc1ccc(-c2ccccc2)cc1 | -9.09% | inactive | inactive | –
55 | CCCCCCCCCCCCCCCCCCOCC(COP(=O)([O-])OCC[N+](C)(C)C)OC (centres undefined) | 3.69% | inactive | inactive | –
56 | O=C(O)c1ccc(NC2OC[C@@H](O)[C@H](O)[C@H]2O)cc1 (some centres undefined) | -2.1% | inactive | inactive | –
57 | c1ccc2cc(C3=NCCN3)ccc2c1 | 5.29% | inactive | inactive | –
58 | CN1c2c(nc(N)[nH]c2=O)NCC1CNc1ccc(C(=O)NC(CCC(=O)O)C(=O)O)cc1 (centres undefined) | 15.5% | inactive | inactive | –
